The source of these data is PubChem BioAssay (EPA / NIEHS).

Where “and” joins values, the source holds several entries; their conditions need not be identical. Equal values may be shown once. The source holds several records for some structures; these can differ, active in one and inactive in another. Calls of active or inactive are those of the source. The calls were made as follows: active = hit-call score of the fitted dose curve at least 0.9, where 1 is the maximum; inactive = score below 0.9.

Read-out in assay [1]: Intercellular Adhesion Molecule 1 (ICAM1), ICAM1 (gene 3383)
The assay can be described thus: BSK_BE3C_ICAM1: BioMAP Diversity Plus: BE3C Assay for Intercellular Adhesion Molecule 1 (ICAM1) Biomarker Activity (AID 2284278).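 As to outcome: cell-surface ICAM-1 protein level quantified by ELISA.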 The following applies: primary human bronchial epithelial cells. In short, it runs like this:
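ICAM-1 quantified by ELISA and fitted against DMSO baseline, 24 h post-dosing in BE3C cultures of primary human lung bronchial epithelial cells. Cytotoxicity checked in parallel cultures by total protein SRB staining.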

Read-out in assay [2]: Interferon-inducible T-cell alpha chemoattractant (ITAC), CXCL11 (gene 6373)
In words: BSK_BE3C_ITAC: BioMAP Diversity Plus: BE3C Assay for Interferon-inducible T-cell alpha chemoattractant (ITAC) Biomarker Activity (AID 2284279). As to conditions: primary human bronchial epithelial cells. In short, it runs like this:
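ELISA for I-TAC in primary human bronchial epithelial cultures 24 h post-treatment, fitted relative to DMSO baseline in positive direction. Cytotoxicity checked in parallel cultures by sulforhodamine B protein staining.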

Read-out in assay [3]: Interleukin-8 (IL8), CXCL8 (gene 3576)
The assay can be described thus: BSK_BE3C_IL8: BioMAP Diversity Plus: BE3C Assay for Interleukin-8 (IL8) Biomarker Activity (AID 2284280). As to conditions: primary human bronchial epithelial cells. The gist of the method: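 Primary human bronchial epithelial cells (BE3C system) were exposed to test chemical for 24 h, and IL-8 levels were then measured by ELISA. Activity was fitted in the positive (gain-of-signal) direction against a DMSO negative-control baseline.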

Read-out in assay [4]: Epidermal growth factor receptor (EGFR), EGFR (gene 1956)
In words: BSK_BE3C_EGFR: BioMAP Diversity Plus: BE3C Assay for Epidermal growth factor receptor (EGFR) Biomarker Activity (AID 2284281). As to conditions: primary human bronchial epithelial cells. The gist of the method: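 Human primary bronchial epithelial cells were exposed to compound for 24 h, and cell-surface EGFR was then quantified by ELISA. Activity was fitted in the positive direction against the DMSO vehicle baseline.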

Read-out in a further assay: KRT18 (gene 3875)
In words: BSK_BE3C_Keratin818: BioMAP Diversity Plus: BE3C Assay for Keratin 818 Biomarker Activity (AID 2284282). As to conditions: primary human bronchial epithelial cells. In short, it runs like this: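 ELISA readout of Keratin 8/18 in human primary bronchial epithelial cultures after 24 h chemical exposure, DMSO baseline. Parallel SRB staining (0.1%, TCA-fixed, 560 nm) served as cytotoxicity check.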

Read-out in assay [5]: Matrix Metallopeptidase 9 (MMP9), MMP9 (gene 4318)
In words: BSK_BE3C_MMP9: BioMAP Diversity Plus: BE3C Assay for Matrix Metallopeptidase 9 (MMP9) Biomarker Activity (AID 2284283). As to conditions: primary human bronchial epithelial cells. The gist of the method: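 ELISA read-out of MMP-9 after 24 h compound exposure of human lung bronchial epithelial primary cells (BE3C). Fit in gain direction vs DMSO negative control; total protein by SRB in parallel cultures flagged overt cytotoxicity.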

Read-out in assay [6]: Plasminogen activator inhibitor-1 (PAI1), SERPINE1 (gene 5054)
The assay can be described thus: BSK_CASM3C_PAI1: BioMAP Diversity Plus: CASM3C Assay for Plasminogen activator inhibitor-1 (PAI1) Biomarker Activity (AID 2284284).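 Also: PAI-1 protein level measured by ELISA 24 h after dosing.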 The following applies: primary human coronary artery smooth muscle cells.

Read-out in assay [7]: Monocyte Chemoattractant Protein-1 (MCP1), CCL2 (gene 6347)
The assay can be described thus: BSK_hDFCGF_MCP1: BioMAP Diversity Plus: hDFCGF Assay for Monocyte Chemoattractant Protein-1 (MCP1) Biomarker Activity (AID 2284285). As to conditions: primary human foreskin fibroblasts. The gist of the method: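 MCP-1 ELISA readout was taken 24 hours after dosing primary human dermal fibroblasts in the hDFCGF system, with DMSO as baseline. Parallel sulforhodamine B staining of total protein tracked overt cytotoxicity.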

Read-out in assay [8]: Vascular cell adhesion molecule 1 (VCAM1), VCAM1 (gene 7412)
In words: BSK_IMphg_VCAM1: BioMAP Diversity Plus: IMphg Assay for Vascular cell adhesion molecule 1 (VCAM1) Biomarker Activity (AID 2284286). As to conditions: primary human endothelial cells with macrophages. The gist of the method:
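ELISA read-out of VCAM-1 on venular endothelial cell/macrophage co-cultures at 24 h post-treatment, with DMSO as baseline and positive-direction fitting. Parallel sulforhodamine B total-protein staining (560 nm) served as the overt cytotoxicity measure.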

Read-out in assay [9]: Intercellular Adhesion Molecule 1 (ICAM1), ICAM1 (gene 3383)
In words: BSK_hDFCGF_ICAM1: BioMAP Diversity Plus: hDFCGF Assay for Intercellular Adhesion Molecule 1 (ICAM1) Biomarker Activity (AID 2284287). The following applies: primary human foreskin fibroblasts. The gist of the method: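 ICAM-1 ELISA readout 24 h after dosing, DMSO as baseline, in human dermal foreskin fibroblast cultures. Cytotoxicity checked in parallel wells by SRB staining (0.1% SRB, 10% TCA fixation, 560 nm).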

Read-out in the next assay: CD40, CD40 (gene 958)
The assay can be described thus: BSK_IMphg_CD40: BioMAP Diversity Plus: IMphg Assay for CD40 Biomarker Activity (AID 2284288). The following applies: primary human endothelial cells with macrophages. The gist of the method: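 ELISA read-out of cell-surface CD40 at 24 h in human venular endothelial cell/macrophage co-cultures. Activity fitted in the positive direction against DMSO; parallel SRB staining (560 nm) gauges overt cytotoxicity.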

Read-out in assay [10]: TIMP metallopeptidase inhibitor 2 (TIMP2), TIMP2 (gene 7077)
The assay can be described thus: BSK_hDFCGF_TIMP2: BioMAP Diversity Plus: hDFCGF Assay for TIMP metallopeptidase inhibitor 2 (TIMP2) Biomarker Activity (AID 2284289). The following applies: primary human foreskin fibroblasts. In short, it runs like this:
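Primary human foreskin fibroblasts in the hDFCGF system, dosed for 24 h; TIMP-2 level measured by ELISA, fitted in the positive direction against DMSO; cytotoxicity checked in parallel by sulforhodamine B total protein staining.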

Read-out in assay [11]: Interleukin-1 alpha (IL1a), IL1A (gene 3552)
In words: BSK_IMphg_IL1a: BioMAP Diversity Plus: IMphg Assay for Interleukin-1 alpha (IL1a) Biomarker Activity (AID 2284290). As to conditions: primary human endothelial cells with macrophages. The gist of the method:
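IL-1α is quantified by ELISA at 24 h in the endothelial/macrophage IMphg co-culture, with gain of signal fitted relative to DMSO. Parallel SRB total-protein staining flags overt toxicity.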

Read-out in assay [12]: E-selectin (Homo sapiens) (UniProt P16581)
In words: BSK_IMphg_ESelectin: BioMAP Diversity Plus: IMphg Assay for Eselectin Biomarker Activity (AID 2284291). As to conditions: primary human endothelial cells with macrophages. In short, it runs like this:
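Analysed against DMSO baseline in the positive fitting direction, this endpoint is an ELISA read of E-selectin. It comes from human venular endothelial cells co-cultured with macrophages, sampled 24 h post-dose.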

Assay [13] in a line: BSK_IMphg_SRB: Viability Assessment in the BioMAP Diversity Plus: IMphg Assay (AID 2284292).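 Also: measured one day after compound addition.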 As to conditions: primary human endothelial cells with macrophages. The gist of the method: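 SRB viability endpoint: cultures of human endothelial cells plus macrophages fixed with 10% TCA, stained with 0.1% SRB, read at 560 nm 24 h post-dosing. Only gain-of-signal fitted, relative to DMSO.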

Read-out in assay [14]: Macrophage colony-stimulating factor (MCSF), CSF1 (gene 1435)
The assay can be described thus: BSK_IMphg_MCSF: BioMAP Diversity Plus: IMphg Assay for Macrophage colony-stimulating factor (MCSF) Biomarker Activity (AID 2284293). As to conditions: primary human endothelial cells with macrophages. The gist of the method:
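M-CSF was measured by ELISA in human venular endothelial cell/macrophage co-cultures dosed for 24 hours. Sulforhodamine B staining of parallel cultures assessed cytotoxicity; data fitted against DMSO baseline.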

Read-out in assay [15]: Interleukin-10 (IL10), IL10 (gene 3586)
The assay can be described thus: BSK_IMphg_IL10: BioMAP Diversity Plus: IMphg Assay for Interleukin-10 (IL10) Biomarker Activity (AID 2284294). As to conditions: primary human endothelial cells with macrophages. The gist of the method:
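IL-10 read by ELISA after 24 h chemical exposure of primary human venular endothelial cell/macrophage cocultures, with DMSO as baseline. Parallel SRB staining (560 nm) gauged overt cytotoxicity.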

Assay [16] is described as follows: BSK_IMphg_SRB.Mphg: Macrophage Viability Assessment in the BioMAP Diversity Plus: IMphg Assay (AID 2284295). As to conditions: primary human endothelial cells with macrophages. In short, it runs like this: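 Cytotoxicity read-out: parallel cultures fixed with 10% TCA, stained with 0.1% sulforhodamine B, read at 560 nm. System combines venular endothelium and macrophages; sampled 24 h post-dosing, fitted positively relative to DMSO control.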

Read-out in assay [17]: Thrombomodulin, THBD (gene 7056)
In words: BSK_LPS_Thrombomodulin: BioMAP Diversity Plus: LPS Assay for Thrombomodulin Biomarker Activity (AID 2284296). As to conditions: primary human HUVEC with PBMC. The gist of the method: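 Thrombomodulin on the surface of LPS-activated endothelial/PBMC co-cultures was quantified by ELISA at 24 hours post-dosing, with DMSO as baseline. Parallel SRB total-protein staining flagged overt cytotoxicity.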

A short description of assay [18]: IUF_NPC2c_oligodendrocyte_migration_120hr: Leibniz Research Institute for Environmental Medicine (IUF) 120-hour Neural Progenitor Cell Migration Assay for Oligodendrocyte Migration (NPC2c) (AID 2284297).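 Also: O4-positive oligodendrocyte migration distance divided by radial glia migration distance.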 The gist of the method: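 hNPC spheres (GW 16-19 cortex), PDL/laminin, DMEM/F12 3:1 + 1% N2, 37C. Dosing day 0–5, half feed day 3, DMSO ≤0.1%. Fixed 120 h; O4 ICC + Hoechst, HCI. Readout: mean oligodendrocyte distance from sphere edge / radial glia distance.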

Sequence of E-selectin (Homo sapiens) (P16581 whole entry, looked up): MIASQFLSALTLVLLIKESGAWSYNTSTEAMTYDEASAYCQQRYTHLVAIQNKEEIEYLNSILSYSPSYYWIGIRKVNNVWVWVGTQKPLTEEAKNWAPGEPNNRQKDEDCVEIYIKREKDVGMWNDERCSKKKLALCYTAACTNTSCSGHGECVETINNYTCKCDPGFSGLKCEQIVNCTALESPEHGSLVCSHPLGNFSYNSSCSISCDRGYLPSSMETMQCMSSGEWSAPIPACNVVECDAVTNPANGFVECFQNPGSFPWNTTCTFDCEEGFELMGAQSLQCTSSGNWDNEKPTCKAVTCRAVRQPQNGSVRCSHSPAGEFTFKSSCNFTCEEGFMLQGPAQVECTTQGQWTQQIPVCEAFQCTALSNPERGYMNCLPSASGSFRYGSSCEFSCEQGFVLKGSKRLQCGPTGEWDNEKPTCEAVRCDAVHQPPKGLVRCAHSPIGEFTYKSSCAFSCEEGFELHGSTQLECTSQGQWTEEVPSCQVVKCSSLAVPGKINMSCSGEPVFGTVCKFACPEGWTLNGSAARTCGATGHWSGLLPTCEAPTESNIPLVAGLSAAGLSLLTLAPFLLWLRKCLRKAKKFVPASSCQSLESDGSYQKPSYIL

On to `O=C(O)C(F)(F)C(F)(F)C(F)(F)C(F)(F)C(=O)O`, for which the outcome (in [1]; in [2]; in [3]; in [4]; with KRT18 (gene 3875); in assay [5]) was inactive. For the same molecule, the outcome in assay [6] is “inactive”; in assay [7], “inactive”; in assay [8], “inactive”; in [9], “inactive”; in the assay with CD40, CD40 (gene 958) it was “inactive”; in [10], “inactive”. Besides, the outcome in assay [11], in assay [12], in assay [13], in assay [14], in [15] and in assay [16] was inactive. For the same molecule, in assay [17], the result was inactive.

As a reminder, the AC50 is the midpoint of the concentration-response curve, whichever way the signal moves. Turning to `C[N+](C)(C)CCCNS(=O)(=O)C(F)(F)C(F)(F)C(F)(F)C(F)(F)C(F)(F)C(F)(F)C(F)(F)C(F)(F)F`, the outcome (in assay [1]; in [2]; in assay [4]; with KRT18 (gene 3875); in [5]; in [6]) was inactive. The outcome in [9], in assay [10], in assay [11], in assay [12], in assay [14] and in assay [17] was inactive. Moreover, the AC50 is 18.1 µM (active) in [3]; 44.8 µM (active) and 44.4 µM (active) in [7]; 13.9 µM (active) and 22.4 µM (active) in assay [8]; 21.8 µM (active) and 23.9 µM (active) in the assay with CD40, CD40 (gene 958); 8.16 µM (active) in [10]; 30 µM (active) in assay [12]. The AC50 in assay [13] is 34.3 µM (active) and 42.3 µM (active); in assay [15], 41 µM (active) and 36.9 µM (active); in [16], 46.2 µM (active) and 30 µM (active); in assay [17] it was 21.4 µM (active).

As to `CCCCNS(=O)(=O)c1ccccc1`, in assay [18], the result was inactive.

On to `Cc1c(C(=O)c2c[nH]n(C)c2=O)ccc(S(C)(=O)=O)c1C1=NOCC1`, for which the molecule was called inactive in assay [18].

With `CC(C)C(=O)OCCc1ccccc1`, the outcome (in assay [1]; in assay [2]; in [3]; in [4]; with KRT18 (gene 3875); in [5]) was inactive. Further, the outcome in assay [6], in [7], in assay [9], in [10] and in [17] was inactive. Moreover, the AC50 with KRT18 (gene 3875) is 0.522 µM (active).

Take `c1ccc(Nc2cccc3ccccc23)cc1`: the AC50 in assay [1] was 12.7 µM (active); in assay [2], 27.2 µM (active) and 30.3 µM (active); in assay [4], 17.6 µM (active) and 37 µM (active); with KRT18 (gene 3875), 20 µM (active); in assay [5] it was 20 µM (active) and 26.6 µM (active); in [7], 20.8 µM (active) and 14.2 µM (active). Further, the AC50 in assay [9] was 33.6 µM (active) and 34.1 µM (active); in [10] it was 33 µM (active) and 31.1 µM (active); in assay [17] it was 33.7 µM (active) and 31.2 µM (active). Moreover, the result in assay [1], in assay [3] and in assay [6] was inactive.
